Drawing on ChEMBL document CHEMBL3988442, “University of Dundee, Small-Polar-MMV Screening Library” (2021), this text covers Percent Effect for 10 compounds.

For some assays here: Measured potencies and affinities stand elsewhere.

Set-up in all cases: scale not given: direction of the effect not stated beside the values
The target in assay [1] is Protein translocase subunit SecA (Escherichia coli (strain K12)) (UniProt P10408). The experiment in a line: Assay to Identify E. coli SecA ATPase Inhibitors. The class given is functional. The note with it: 30 µM.
Assay [2] deals with T1, Ubiquitin-activating enzyme e1, putative (Leishmania donovani (strain BPK282A1)) (UniProt E9BSI1).
T1 sequence (whole entry): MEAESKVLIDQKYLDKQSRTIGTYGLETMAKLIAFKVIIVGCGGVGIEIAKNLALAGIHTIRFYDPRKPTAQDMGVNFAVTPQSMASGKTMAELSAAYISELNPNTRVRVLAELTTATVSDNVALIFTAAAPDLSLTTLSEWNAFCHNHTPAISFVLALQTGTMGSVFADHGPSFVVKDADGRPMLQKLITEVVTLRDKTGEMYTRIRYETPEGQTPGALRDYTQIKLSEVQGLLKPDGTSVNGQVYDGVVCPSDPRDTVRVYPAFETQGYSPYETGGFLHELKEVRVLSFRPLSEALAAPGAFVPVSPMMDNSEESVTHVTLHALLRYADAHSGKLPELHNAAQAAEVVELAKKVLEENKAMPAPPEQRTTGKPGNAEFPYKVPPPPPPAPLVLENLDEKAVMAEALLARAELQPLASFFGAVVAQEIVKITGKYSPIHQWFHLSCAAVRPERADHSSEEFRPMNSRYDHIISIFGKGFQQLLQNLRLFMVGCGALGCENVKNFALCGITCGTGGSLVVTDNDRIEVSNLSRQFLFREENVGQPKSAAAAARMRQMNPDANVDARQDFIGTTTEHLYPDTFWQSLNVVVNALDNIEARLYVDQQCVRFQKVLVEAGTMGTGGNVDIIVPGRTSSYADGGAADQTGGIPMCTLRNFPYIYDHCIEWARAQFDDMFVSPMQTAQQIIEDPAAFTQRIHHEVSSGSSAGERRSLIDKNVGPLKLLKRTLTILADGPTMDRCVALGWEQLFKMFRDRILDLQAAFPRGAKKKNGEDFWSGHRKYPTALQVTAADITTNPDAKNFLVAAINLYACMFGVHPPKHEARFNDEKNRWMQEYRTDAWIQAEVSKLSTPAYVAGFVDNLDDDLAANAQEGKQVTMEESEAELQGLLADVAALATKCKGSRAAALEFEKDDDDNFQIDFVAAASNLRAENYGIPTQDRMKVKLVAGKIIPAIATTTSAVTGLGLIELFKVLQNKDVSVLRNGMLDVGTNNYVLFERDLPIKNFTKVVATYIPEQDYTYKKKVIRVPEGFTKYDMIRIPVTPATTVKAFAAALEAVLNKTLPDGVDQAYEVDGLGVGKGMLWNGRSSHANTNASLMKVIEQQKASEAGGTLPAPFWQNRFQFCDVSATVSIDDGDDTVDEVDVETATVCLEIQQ
Description: Leishmania donovani Ubiquitin Activating Enzyme (LdE1). The class given is functional. The following applies: 30 µM.

The target of assay [3] is AMP-activated protein kinase, AMPK (Homo sapiens) (UniProt P54646+O43741+P54619+Q9UGJ0+Q9Y478+Q13131+Q9UGI9). The experiment in a line: AMP-dependent Kinase enzyme assay. An in vitro enzyme assay that detects ADP turnover that is directly proportional to AMPK activity. This uses naive AMPK that is activated during the assay with MK-8722. The assay is classed as functional. The following applies: 30 µM.

Assay [4] addresses Sialic acid-binding Ig-like lectin 9 (Homo sapiens) (UniProt Q9Y336). The experiment in a line: Hs-Siglec9 ALPHAscreen SOP 20170721. The note with it: 10 µM.
For a further assay, the system named is Trypanosoma cruzi. Description: Trypanosoma cruzi phosphomannomutase and mannose-1-phosphate guanylyltransferase assay. The class given is functional. The note with it: 10 µM.
Assay [5] addresses T2, Arginase-2, mitochondrial (Homo sapiens) (UniProt P78540).
T2 sequence (whole entry): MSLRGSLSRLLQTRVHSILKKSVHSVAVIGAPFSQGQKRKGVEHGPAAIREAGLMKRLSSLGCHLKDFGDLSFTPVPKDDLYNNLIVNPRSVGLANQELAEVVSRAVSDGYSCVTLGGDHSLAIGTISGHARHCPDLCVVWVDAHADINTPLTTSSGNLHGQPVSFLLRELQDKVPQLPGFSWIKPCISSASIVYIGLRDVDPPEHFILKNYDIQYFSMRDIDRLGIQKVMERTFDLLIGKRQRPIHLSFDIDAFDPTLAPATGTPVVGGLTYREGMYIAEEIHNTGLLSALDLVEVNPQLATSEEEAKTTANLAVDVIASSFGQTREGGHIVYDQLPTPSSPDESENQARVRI
The experiment in a line: in vitro enzyme assay to detect the production of urea directly proportional to the activity of Arginase II. Also: in the data most compounds retested in dose-response had high values. The class given is functional. The following applies: 33.3 µM.

The target in assay [6] is T3, Proteasome subunit beta (Trypanosoma cruzi) (UniProt O96673).
T3 sequence (whole entry): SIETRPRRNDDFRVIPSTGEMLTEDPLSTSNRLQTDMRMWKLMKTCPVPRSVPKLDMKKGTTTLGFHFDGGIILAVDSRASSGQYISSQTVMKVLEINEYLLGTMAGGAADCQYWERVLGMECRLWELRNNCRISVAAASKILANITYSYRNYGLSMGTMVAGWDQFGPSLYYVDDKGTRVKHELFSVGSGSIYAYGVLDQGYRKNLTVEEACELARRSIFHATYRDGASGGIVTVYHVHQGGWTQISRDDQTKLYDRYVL
The experiment in a line: Trypanosoma cruzi proteasome chymotrypsin-like activity (TcProtChymo) assay. Also: in the data most compounds retested in dose-response had high values. The assay is classed as functional. The note with it: 9.37 µM.

For a further assay, the species on record is Homo sapiens. The experiment in a line: To identify inhibition of the IFN signalling (Jak-Stat) pathway via expression of an eGFP reporter gene under the control of an IFN-stimulated response element (ISRE) containing MxA promoter. The class given is functional. The following applies: 30 µM. On the technique in general: Reporter assays use an easily measured gene product as a stand-in for the process of interest.

For assay [7], the target named is T4, Tyrosyl-tRNA synthetase, putative (Trypanosoma cruzi (strain CL Brener)) (UniProt Q4DSP6).
T4 sequence (whole entry): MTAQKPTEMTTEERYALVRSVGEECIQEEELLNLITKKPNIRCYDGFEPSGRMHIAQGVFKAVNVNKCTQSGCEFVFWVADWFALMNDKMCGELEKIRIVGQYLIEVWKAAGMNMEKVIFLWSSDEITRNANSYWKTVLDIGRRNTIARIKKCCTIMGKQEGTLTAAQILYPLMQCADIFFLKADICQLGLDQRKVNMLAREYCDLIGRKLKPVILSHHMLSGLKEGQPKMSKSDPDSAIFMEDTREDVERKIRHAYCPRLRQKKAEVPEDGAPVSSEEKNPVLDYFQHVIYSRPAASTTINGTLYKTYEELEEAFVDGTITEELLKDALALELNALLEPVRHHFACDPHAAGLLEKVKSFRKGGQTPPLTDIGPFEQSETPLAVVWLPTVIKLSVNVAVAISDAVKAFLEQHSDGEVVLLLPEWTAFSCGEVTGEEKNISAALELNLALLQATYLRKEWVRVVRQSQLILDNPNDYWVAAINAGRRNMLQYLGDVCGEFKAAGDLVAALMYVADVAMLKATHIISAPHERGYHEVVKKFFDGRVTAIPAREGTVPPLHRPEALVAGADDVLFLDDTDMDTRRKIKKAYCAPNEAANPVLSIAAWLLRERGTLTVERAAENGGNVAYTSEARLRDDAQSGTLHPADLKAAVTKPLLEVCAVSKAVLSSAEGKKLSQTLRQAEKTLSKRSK
The experiment in a line: Trypanosoma cruzi tyrosyl tRNA synthetase (TcYRS) _High Tyrosine SOP. Also: in the data most compounds retested in dose-response had high values. The assay is classed as functional. The following applies: 30 µM.

In assay [8] the target is T4, Tyrosyl-tRNA synthetase, putative (Trypanosoma cruzi (strain CL Brener)). The experiment in a line: Trypanosoma cruzi tyrosyl tRNA synthetase (TcYRS) SOP. The following applies: 30 µM. The assay is classed as functional.
The target of assay [9] is Chromo domain-containing protein 1 (Saccharomyces cerevisiae (strain ATCC 204508 / S288c) (Baker's yeast)) (UniProt P32657). The experiment in a line: ScCHD-1 Enzyme Inhibition Assay. Also: in the data most compounds retested in dose-response had high values. The assay is classed as functional. The following applies: 30 µM.
Chain of Chromo domain-containing protein 1 (Saccharomyces cerevisiae (strain ATCC 204508 / S288c) (Baker's yeast)) (P32657 whole entry, the tested form may be a part): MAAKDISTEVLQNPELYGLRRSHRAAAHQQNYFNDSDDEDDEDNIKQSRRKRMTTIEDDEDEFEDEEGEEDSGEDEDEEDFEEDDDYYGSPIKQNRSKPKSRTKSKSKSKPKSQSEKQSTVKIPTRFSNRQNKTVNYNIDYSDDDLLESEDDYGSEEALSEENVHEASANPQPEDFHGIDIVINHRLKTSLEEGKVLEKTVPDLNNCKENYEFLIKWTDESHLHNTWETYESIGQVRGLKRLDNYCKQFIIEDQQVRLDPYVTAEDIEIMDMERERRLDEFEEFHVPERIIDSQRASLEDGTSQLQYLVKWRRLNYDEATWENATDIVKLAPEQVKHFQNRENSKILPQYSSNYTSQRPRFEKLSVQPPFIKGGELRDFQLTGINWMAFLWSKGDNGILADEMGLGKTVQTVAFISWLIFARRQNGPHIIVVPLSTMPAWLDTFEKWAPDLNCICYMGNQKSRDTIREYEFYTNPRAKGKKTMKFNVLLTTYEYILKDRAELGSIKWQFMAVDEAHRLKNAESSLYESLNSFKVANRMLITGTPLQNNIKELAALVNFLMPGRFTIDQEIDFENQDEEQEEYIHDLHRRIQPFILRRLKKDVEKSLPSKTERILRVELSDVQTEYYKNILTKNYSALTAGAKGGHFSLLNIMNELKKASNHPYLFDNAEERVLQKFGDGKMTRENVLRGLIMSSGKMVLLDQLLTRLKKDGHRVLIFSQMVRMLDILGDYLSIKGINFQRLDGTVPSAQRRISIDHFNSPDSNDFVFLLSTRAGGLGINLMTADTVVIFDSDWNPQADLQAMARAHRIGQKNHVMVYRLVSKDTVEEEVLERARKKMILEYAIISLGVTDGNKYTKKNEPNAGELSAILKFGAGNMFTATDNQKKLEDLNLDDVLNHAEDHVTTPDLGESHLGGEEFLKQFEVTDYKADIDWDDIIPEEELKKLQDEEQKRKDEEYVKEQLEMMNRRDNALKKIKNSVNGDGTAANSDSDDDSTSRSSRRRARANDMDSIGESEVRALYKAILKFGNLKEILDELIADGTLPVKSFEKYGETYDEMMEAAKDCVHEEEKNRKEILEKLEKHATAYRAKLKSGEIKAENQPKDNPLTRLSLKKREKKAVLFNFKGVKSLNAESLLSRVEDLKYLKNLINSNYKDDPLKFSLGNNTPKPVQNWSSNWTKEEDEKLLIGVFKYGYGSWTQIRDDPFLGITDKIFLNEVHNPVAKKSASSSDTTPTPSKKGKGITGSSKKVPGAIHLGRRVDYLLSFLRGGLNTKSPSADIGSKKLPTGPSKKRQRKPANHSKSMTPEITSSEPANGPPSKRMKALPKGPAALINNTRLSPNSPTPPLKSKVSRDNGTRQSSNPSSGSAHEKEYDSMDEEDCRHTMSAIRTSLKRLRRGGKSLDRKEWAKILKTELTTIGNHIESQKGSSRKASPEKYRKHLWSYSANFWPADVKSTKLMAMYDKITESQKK

Chain of Protein translocase subunit SecA (Escherichia coli (strain K12)) (P10408 whole entry): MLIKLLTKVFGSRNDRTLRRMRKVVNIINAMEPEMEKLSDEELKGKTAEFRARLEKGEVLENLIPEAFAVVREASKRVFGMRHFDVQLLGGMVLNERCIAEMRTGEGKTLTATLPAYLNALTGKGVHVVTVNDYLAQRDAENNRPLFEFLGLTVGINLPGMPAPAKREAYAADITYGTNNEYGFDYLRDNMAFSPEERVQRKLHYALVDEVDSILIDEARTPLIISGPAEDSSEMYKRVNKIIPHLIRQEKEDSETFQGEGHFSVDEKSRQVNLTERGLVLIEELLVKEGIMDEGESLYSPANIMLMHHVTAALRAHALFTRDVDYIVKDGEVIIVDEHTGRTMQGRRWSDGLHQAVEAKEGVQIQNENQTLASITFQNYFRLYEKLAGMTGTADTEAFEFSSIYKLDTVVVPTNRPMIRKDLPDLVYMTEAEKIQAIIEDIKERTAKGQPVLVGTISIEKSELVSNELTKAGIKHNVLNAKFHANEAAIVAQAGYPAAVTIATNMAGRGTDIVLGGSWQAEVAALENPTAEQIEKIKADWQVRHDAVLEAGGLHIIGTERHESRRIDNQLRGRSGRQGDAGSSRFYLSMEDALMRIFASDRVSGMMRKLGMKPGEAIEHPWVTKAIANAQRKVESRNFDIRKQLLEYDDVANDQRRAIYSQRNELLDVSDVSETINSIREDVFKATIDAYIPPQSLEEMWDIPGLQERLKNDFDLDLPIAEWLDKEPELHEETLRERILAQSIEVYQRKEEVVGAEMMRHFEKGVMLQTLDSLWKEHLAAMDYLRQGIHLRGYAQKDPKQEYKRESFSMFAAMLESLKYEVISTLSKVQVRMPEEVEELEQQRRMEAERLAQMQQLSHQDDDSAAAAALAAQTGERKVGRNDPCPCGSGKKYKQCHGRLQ
Chain of Sialic acid-binding Ig-like lectin 9 (Homo sapiens) (Q9Y336 whole entry): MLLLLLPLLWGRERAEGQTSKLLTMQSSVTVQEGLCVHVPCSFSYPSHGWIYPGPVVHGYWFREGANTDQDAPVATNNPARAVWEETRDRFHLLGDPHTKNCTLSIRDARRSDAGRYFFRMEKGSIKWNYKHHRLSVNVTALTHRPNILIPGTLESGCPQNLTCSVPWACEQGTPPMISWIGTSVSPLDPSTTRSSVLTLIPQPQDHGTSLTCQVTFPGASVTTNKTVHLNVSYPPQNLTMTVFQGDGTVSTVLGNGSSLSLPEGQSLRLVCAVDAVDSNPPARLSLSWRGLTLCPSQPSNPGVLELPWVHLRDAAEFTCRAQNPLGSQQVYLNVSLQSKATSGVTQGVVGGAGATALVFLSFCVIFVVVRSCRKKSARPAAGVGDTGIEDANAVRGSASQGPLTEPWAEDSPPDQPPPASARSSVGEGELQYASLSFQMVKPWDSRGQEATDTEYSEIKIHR

Consider `CC(C)c1nccn1CCCNC(=O)c1ccc(N(C)C)nc1`, for which the Percent Effect in assay [1] was -2.99%; in assay [2], 8%; in [3] it was -4.43%; in [4], 14%; in the assay on Trypanosoma cruzi, 3.21%; in assay [5] it was 13.5%. Also, the Percent Effect in [6] is 6.97%; in the assay listed under Homo sapiens, 13.7%; in assay [7], 1.64%; in assay [8] it was 8.64%; in assay [9], -5.17%.
Take `CCn1nc(C)c(CCn2ccnc2-c2cc3n(n2)CCCNC3)c1C`: the Percent Effect in [1] was -3.39%; in assay [2], 2.67%; in assay [3], 0.691%; in assay [4], 0.912%; in the assay on Trypanosoma cruzi, -3.02%; in [5], 4.17%. Further, the Percent Effect is 8.2% in assay [6]; 12.4% in the assay filed under Homo sapiens; 2.73% in assay [7]; 8.64% in assay [8]; -6.3% in [9].
On to `O=C(c1cc(COc2ccc3c(c2)OCO3)[nH]n1)N1CC=CC1CO` (stereo not given), for which the Percent Effect in [1] was -3.88%; in assay [2] it was -2.74%; in [3] it was 9.97%; in assay [4], 22.3%; with Trypanosoma cruzi, -5.36%; in assay [5], 0.399%. Further, the Percent Effect in [6] is 15.3%; in the assay listed under Homo sapiens it was 9.04%; in assay [7], 3.12%; in assay [8], -8.64%; in [9], 0.567%.
On to `O=C(NCc1ccccc1)N1CCC2(CC(=O)N(c3ccsc3)C2)C1` (stereo not given), for which the Percent Effect is -1.66% in assay [1]; 0% in assay [2]; 3.29% in assay [3]; 0.825% in [4]; 0.977% with Trypanosoma cruzi; 0.417% in assay [5]. Besides, the Percent Effect in assay [6] was 2.45%; in the assay filed under Homo sapiens it was -9.22%; in assay [7], 85.2%; in assay [8], 6.1%; in [9] it was -1.83%.
`CNc1cncc(C2CCCN2Cc2ccccc2OCC(=O)O)n1` (stereo not given): the Percent Effect in [1] was -4.52%; in assay [2], -52.7%; in [3], 7.74%; in assay [4], 0.809%; in the assay with Trypanosoma cruzi it was -3.75%; in assay [5] it was -2.55%. Further, the Percent Effect in assay [6] came out at 9.52%; in the assay filed under Homo sapiens, 5.72%; in assay [7], 1.07%; in assay [8] it was 3.9%; in assay [9] it was 0.143%.
For `Cc1cccnc1CN1CCC(c2nnc(Cn3cccn3)n2C)CC1`, the Percent Effect in assay [1] was -4.04%; in [2] it was 1.39%; in assay [3], 0.385%; in [4] it was -7.79%; with Trypanosoma cruzi it was -3.98%; in [5], 2.21%. The Percent Effect in [6] was 8.95%; in the assay listed under Homo sapiens, -6.28%; in [7] it was 3.16%; in [8], 10.3%; in [9] it was -2.58%.
For the compound `Cn1cc(C(=O)NCC2CCN(C(=O)NCC(F)(F)F)CC2)cn1`, the Percent Effect is -2.53% in assay [1]; 16.5% in assay [2]; -6.78% in [3]; 1.59% in assay [4]; -0.308% in the assay on Trypanosoma cruzi; 0.645% in assay [5]. The Percent Effect is 11% in assay [6]; 16% in the assay filed under Homo sapiens; 8.33% in [7]; 12.7% in [8]; -22.3% in assay [9].
Turning to `CC(NC(=O)NCCNc1cnccn1)c1cccs1` (stereo not given), the Percent Effect in assay [1] is -1.5%; in assay [2] it was 23.4%; in assay [3], 1.73%; in [4], 3.58%; with Trypanosoma cruzi, 2.81%; in assay [5], 2.49%. Besides, the Percent Effect in assay [6] is 3.21%; in the assay listed under Homo sapiens, -20.8%; in assay [7] it was 8.74%; in assay [8], 24.4%; in assay [9], -11.5%.
Consider `CCN1CCN(S(=O)(=O)c2cc(Cl)c(Cl)cc2C)CC1`, for which the Percent Effect in assay [1] was -2.56%; in [2] it was 2.6%; in [3], 5.2%; in assay [4] it was 3.88%; in the assay with Trypanosoma cruzi, -3.83%; in assay [5], -4.14%. For the same compound, the Percent Effect was -4.99% in assay [6]; -8.04% in the assay filed under Homo sapiens; -28% in assay [7]; 1.24% in assay [8]; 3.26% in assay [9].
As for `CSCC(C)(O)CNC(=O)c1ccc(Br)cc1F` (stereo not given), the Percent Effect in assay [1] is -7.07%; in assay [2], 2.7%; in assay [3] it was -0.438%; in assay [4], 0.101%; in the assay with Trypanosoma cruzi, 2.25%; in [5], 3.23%. In addition, the Percent Effect in assay [6] is 2.15%; in the assay listed under Homo sapiens it was -2.21%; in assay [7], 3.23%; in [8], 6.17%; in assay [9], -3.6%.
